Only some compounds are listed: those with a hit (about 21% of all), similar ones and a draw of the others.
SARS PLP yeast: qHTS of Yeast-based Assay for SARS-CoV PLP; S. cerevisiae expressing SARS-CoV PLpro, growth rescue; Potency, µM (titrated, usually from 32.9 µM), usual class: activators; actives 0.19% (n = 330,000); AID 485353, 2010; calls by dose curve; note: nearly all actives have a fitted effect of over 55% in size
Pf growth 48h: Primary qHTS for delayed death inhibitors of the malarial parasite plastid, 48 hour incubation. P. falciparum luciferase growth in erythrocytes, 48 h. Potency, µM (doses to about 28.7 µM), hits mostly inhibitors. actives 5.9% (n = 310,000). AID 504832, 2011
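In quantitative HTS format, infected erythrocytes bearing luciferase-reporter parasites were treated for a single generation at 37 C. Luminescence after adding detection reagent served as the growth measure.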
Pf growth 96h: Primary qHTS for delayed death inhibitors of the malarial parasite plastid, 96 hour incubation; P. falciparum luciferase reporter growth, 96 h; Potency, µM (doses to about 28.7 µM), most hits filed as inhibitors; actives 6.9% (n = 320,000); AID 504834, 2011
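Plates of compound plus infected erythrocytes (2% hematocrit, 0.05% parasitemia final) incubate 96 hours, 37 C, 5% CO2. Detection reagent added; reduced luminescence from the parasites' luciferase reporter flags inhibition.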
Shiga inhibitor: A qHTS for Small Molecule Inhibitors of Shiga Toxin; inhibition, % at 38.7 µM; actives 9.2% (n = 290,000); Vero cells, Shiga toxin protein synthesis inhibition reporter; AID 2315, 2010; in the data active = inhibition mostly above about 28%, no sharp cut-off; inactive = mostly below about 43%
NS1 inh: qHTS Assay for Inhibitors of Influenza NS1 Protein Function; Potency, µM (highest dose often 46.1 µM); actives 0.4% (n = 270,000); AID 2326, 2010; calls by dose curve; note: actives are rising curves; nearly all actives have a fitted effect of over 50% in size
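S. cerevisiae expressing influenza A NS1, grown in glucose, washed, then diluted 1:100 into pH 6.0 -URA galactose medium with 23 nl compound. Growth recovery read as OD600; NS1-free strain serves as control.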
Cycloheximide cs: Cycloheximide Counterscreen for Small Molecule Inhibitors of Shiga Toxin; cell reporter, cycloheximide protein synthesis inhibition counterscreen; max response, %; actives 12% (n = 300,000); AID 2314, 2010; in the data active = max response mostly above about 13%, no sharp cut-off; inactive = mostly below about 14%; note: read at 38.3 µM for the half of the compounds with a filed dose
Hits are given with their value; - = inactive; ? = inconclusive; . = no result shown. Unless noted, calls come from the whole dose curve; as a rule, active = well fitted inhibition curve with a large enough effect; inconclusive = small, poorly fitted or top-dose-only effect, or another doubt; inactive = no such curve, though single readings can be large or run the other way.

SMILES | SARS PLP yeast | Pf growth 48h | Pf growth 96h | Shiga inhibitor | NS1 inh | Cycloheximide cs
CC1=C(C(=O)OCc2ccccc2)C(c2ccc(C)o2)C2=C(CCCC2=O)N1 (configuration not stated) | - | 12µM | - | - | - | -
CC1(C)C(=O)Nc2ccccc2N1C(=O)CSc1nc(-c2ccccc2)cs1 | - | - | - | - | - | 16.3
Cc1ccc(SCCC(=O)NC(C)C)cc1 | - | - | - | - | - | -
COc1cccc(CN2CC(C(=O)NCCOc3ccccc3)CCC2=O)c1 (configuration not stated) | ? | - | ? | - | - | 19.5
Cn1cc(C(=O)N2CCc3ccccc3C2)c(=O)c2cc(S(=O)(=O)N3CCCCC3)ccc21 | - | - | 3.7µM | - | - | -
CCOC(=O)C1(CC2CC2)CCN(Cc2cn(C)c3ccccc23)CC1 | - | ? | - | - | - | -
Cc1ccc(-c2nn(-c3ccccc3)cc2/C=C/C(=O)Nc2nccs2)cc1 | - | ? | ? | - | - | -
CN1/C(=C\C=C2/SC(=S)NC2=O)C(C)(C)c2ccccc21 | - | ? | ? | - | - | -
Cc1ccccc1C(=O)N1CCC(C(=O)Nc2ccc(C(C)C)cc2)CC1 | - | ? | - | - | - | -
CN1CCN(CC(=O)Nc2nc(-c3ccccc3)cs2)CC1 | - | - | - | - | - | -
CC(C)C(=O)N=c1sc2cc(F)cc(F)c2n1C | - | . | - | - | - | -
Cc1cc(C)n2nc(SCc3cc(=O)n4c(C)cccc4n3)nc2n1 | . | . | . | . | - | .
Nc1c(Cl)cc(C2=NCCn3nc4cc([N+](=O)[O-])ccc4c32)cc1Cl | - | ? | ? | . | . | .
COC(=O)c1sccc1NC(=O)c1ccccc1[N+](=O)[O-] | - | - | 1.85µM | - | - | -
Cc1ccc(S(=O)(=O)NCC(=O)OCc2csc(-c3ccccc3)n2)cc1 | - | - | - | - | - | 15
Cc1nn(C)c(C)c1S(=O)(=O)N(CC(=O)NCc1cccs1)c1ccc(C(C)C)cc1 | - | - | 9.3µM | - | - | -
CCCS(=O)(=O)c1nc(S(=O)(=O)c2ccc(C)cc2)c(NCCCN2CCCC2=O)s1 | - | - | 9.3µM | - | - | -
CC(C)N1CCC(N2CCN(Cc3cc4c(cc3Cl)OCO4)CC2CCO)CC1 (configuration not stated) | - | - | ? | - | - | -
N/C(=N\OC(=O)c1cc(Br)ccc1Cl)c1cccnc1 | - | ? | ? | - | - | -
O=c1[nH]nc(SCc2ccccc2)n1C1CC2C=CC1C2 (configuration not stated) | - | - | - | - | - | -
CSc1ccccc1NC(=O)COc1ccc(Cl)cc1 | - | - | ? | 48 | - | 32
O=C(O)C1CSC(c2ccccc2Cl)N1C(=O)c1ccc(Cl)cc1 (configuration not stated) | - | - | - | - | - | -
CCOc1ccccc1NC(=S)NCc1cccn1C | - | - | - | - | . | -
O=C(NNC(=O)C1CCN(S(=O)(=O)c2cccc(C(F)(F)F)c2)CC1)C1CC1 | - | - | - | - | - | -
CCNC(=O)N1CCCC(C(=O)c2ccc3cc(OC)ccc3c2)C1 (configuration not stated) | - | ? | ? | - | - | 20
SMILES | SARS PLP yeast | Pf growth 48h | Pf growth 96h | Shiga inhibitor | NS1 inh | Cycloheximide cs
CCNC(=O)CC1C(=O)N(c2ccc(C)cc2)C(=O)N1CCC(C)C (configuration not stated) | - | - | 12µM | - | - | -
CCc1nnc(SCC(=O)Nc2ccccc2Cl)nc1CC | - | - | - | - | . | -
Cc1nc2ccccc2c(=O)n1NC(=O)c1c(O)c2c(n(CC(C)C)c1=O)CCCC2 | - | ? | - | - | - | -
CN(C)CCN(Cc1cc2cc3c(cc2nc1Cl)OCO3)C(=O)c1ccco1 | - | - | - | - | - | -
O=C(CSc1cn(CC(=O)N2CCCCCC2)c2ccccc12)NCC1CCCO1 (configuration not stated) | - | - | ? | - | . | -
COc1ccc(C(C(=O)NC2CCCCC2)N(C(=O)c2snc(C(N)=O)c2N)c2ccc(OC)cc2OC)cc1 (configuration not stated) | - | ? | - | - | - | -
O=C(CSc1nnc(CNC(=O)c2cccs2)o1)Nc1ccc(Cl)cc1 | ? | - | 10µM | - | - | -
Cc1cccc(NC(=O)NCC2CC2)c1 | - | - | - | - | - | 14
CC(=O)c1cccc(NC(=O)N(c2ccccc2)c2ccccc2)c1 | - | ? | ? | . | - | -
O=C(c1cccc([N+](=O)[O-])c1)N1CCOCC1 | - | - | ? | - | - | -
COc1ccc(-c2noc(-c3ccccc3Cl)n2)cc1OC | - | - | . | 65 | - | 56
COc1cccc(-n2ccnc2SCC(=O)N2CCc3ccccc32)c1 | - | - | - | - | - | -
O=C(Nc1ccccc1Cl)C1CCN(Cc2cnn(-c3ccccc3)c2-n2cccc2)CC1 | - | . | . | - | - | 27
COc1ccc(/C=N/c2oc(C)c(C)c2C#N)c(OC)c1 | - | - | 12µM | - | - | -
Cc1ccc(S(=O)(=O)c2nc(S(=O)(=O)c3ccc(C)cc3)c(NCc3ccco3)s2)cc1 | - | ? | 13µM | - | - | -
Oc1cc(-c2ccccc2)c2ccccc2c1 | - | ? | 11.7µM | - | - | -
Cc1occc1C(=O)Nc1cccc(C(=O)O)c1 | - | - | . | - | - | 20.5
C/C(=N\N=C\c1ccccc1)c1nnn(-c2nonc2N)c1C | - | - | - | - | - | 19
CN1C(=O)COc2c(C(=O)NC3CN4CCC3CC4)cc(Cl)cc21 (configuration not stated) | - | - | 4.8µM | - | . | -
O=C(/C=C/c1ccc(Cl)cc1Cl)Nc1cccc(S(=O)(=O)NC2=NCCCCC2)c1 | - | - | - | 12.9 | - | 26.3
O=C(NC1CCCCC1)c1ccc2c(c1)OCO2 | - | - | - | 84 | - | 26
O=[N+]([O-])c1ccc(Oc2ccc(Oc3ccc(C(F)(F)F)cn3)cc2)nc1 | - | - | - | - | - | -
CSc1ccccc1NC(=O)C1CCN(S(C)(=O)=O)CC1 | - | - | ? | - | - | -
CCOC(=O)N1CC=C2C(C#N)=C(N)C(C#N)(C#N)[C@H](c3cccs3)C2C1 (some centres not stated) | - | ? | ? | - | - | -
CCCCn1c(N(CCOC(C)=O)C(C)=O)nc2ccccc21 | - | ? | - | - | - | -
SMILES | SARS PLP yeast | Pf growth 48h | Pf growth 96h | Shiga inhibitor | NS1 inh | Cycloheximide cs
CCCn1c(=N)c(C(=O)NCc2ccc3c(c2)OCO3)cc2c(=O)n3cccc(C)c3nc21 | - | 1.04µM | - | - | - | -
COC(=O)N1N=C(c2ccccc2)CC1(O)C(F)(F)F (configuration not stated) | - | - | - | 105.6 | - | 38.6
COc1ccc(/C=N/OCC(=O)NC(c2ccccc2)c2ccccc2)cc1OC | - | 9.3µM | 8.3µM | - | - | -
Cn1c(C(=O)O)cc2c(=O)n3ccccc3nc21 | - | - | - | - | - | -
O=C(COC(=O)c1cc2ccccc2oc1=O)Nc1ccc(F)cc1F | - | - | - | 118.0 | - | 51.5
Cn1c(CNc2cccc(Cl)c2)nnc1SCC#N | - | - | - | - | . | -
CCOc1ccc(C(=O)C(CCC(CN(C)C)C(=O)c2ccc(OCC)cc2)CN(C)C)cc1 (configuration not stated) | - | ? | ? | - | - | -
O=C(COC(=O)c1ccc(F)c(S(=O)(=O)N2CCOCC2)c1)Nc1ccc2c(c1)OCO2 | - | - | - | . | . | .

Assay outcomes (PubChem)
